# PubChem BioAssay AID1445 (SRMLSC, 2008)
# Out of some 220,000 compounds screened, about 910 (0.41%) were called active. The list comes from a sample in which actives are over-represented; it also holds similar structures and randomly drawn compounds. Entries with a potency or affinity are not part of this list. Values without a mark were called inactive.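 How the source made its calls: active means primary inhibition above the hit cutoff, then over 50% inhibition at one or more dose response concentrations (cut at about 23% in these data, passing the limit was not always enough); inconclusive means conflicting primary data, or primary hits not chosen for dose response; inactive means low primary inhibition, or under 50% at every dose.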
# Target: Aminopeptidase N (Plasmodium falciparum (isolate 3D7)) (UniProt O96935)
# Sequence (O96935 whole entry, looked up): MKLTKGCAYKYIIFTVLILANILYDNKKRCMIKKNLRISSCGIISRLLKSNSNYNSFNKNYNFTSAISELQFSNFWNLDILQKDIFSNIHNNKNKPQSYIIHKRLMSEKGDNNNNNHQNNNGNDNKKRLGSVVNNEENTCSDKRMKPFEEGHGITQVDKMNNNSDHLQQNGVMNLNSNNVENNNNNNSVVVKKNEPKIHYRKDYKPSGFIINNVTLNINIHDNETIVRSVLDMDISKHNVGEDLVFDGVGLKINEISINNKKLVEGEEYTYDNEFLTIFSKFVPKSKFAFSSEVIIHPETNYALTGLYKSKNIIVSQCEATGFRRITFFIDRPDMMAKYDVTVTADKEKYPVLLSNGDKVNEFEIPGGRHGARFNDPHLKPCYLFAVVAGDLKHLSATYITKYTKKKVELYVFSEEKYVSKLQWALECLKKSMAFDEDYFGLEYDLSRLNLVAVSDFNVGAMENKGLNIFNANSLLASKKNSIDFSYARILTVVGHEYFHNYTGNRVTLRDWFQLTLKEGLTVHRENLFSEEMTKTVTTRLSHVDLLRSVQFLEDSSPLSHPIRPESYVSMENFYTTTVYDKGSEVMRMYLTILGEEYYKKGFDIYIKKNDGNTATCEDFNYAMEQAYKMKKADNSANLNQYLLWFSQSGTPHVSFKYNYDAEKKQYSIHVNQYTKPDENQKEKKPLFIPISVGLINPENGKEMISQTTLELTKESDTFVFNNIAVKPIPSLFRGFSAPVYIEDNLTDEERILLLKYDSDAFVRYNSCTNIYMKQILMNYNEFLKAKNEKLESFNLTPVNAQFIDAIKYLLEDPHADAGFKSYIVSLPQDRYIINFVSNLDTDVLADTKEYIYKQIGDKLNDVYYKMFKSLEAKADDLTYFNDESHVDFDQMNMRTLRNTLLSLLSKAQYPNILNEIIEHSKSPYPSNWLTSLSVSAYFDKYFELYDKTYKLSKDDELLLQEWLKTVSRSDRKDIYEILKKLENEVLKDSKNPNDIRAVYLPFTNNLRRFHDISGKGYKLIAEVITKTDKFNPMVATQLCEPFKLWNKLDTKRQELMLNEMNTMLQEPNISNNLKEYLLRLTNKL
# Assay: P. falciparum M1AAP inhibitors, biochemical, fluorogenic H-Leu-NHMec substrate, 1536-well (AID 1445);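 further: plate controls were DMSO full reaction for no effect and no enzyme background for full effect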
# Details: recombinant M1AAP, H-Leu-NHMec fluorogenic kinetic assay; at 30 µM, hits give high values unless noted
row,SMILES,inhibition
1,Cc1cc2oc(=O)cc(CN3CCC(C)CC3)c2c(C)c1Cl,8.55%
2,CCOc1cc(/C=N/NS(=O)(=O)c2ccccc2)ccc1OS(=O)(=O)c1ccc(C)cc1,14.5%
3,Cc1cc(C2=CC(C)(c3cc(C)oc3C)Nc3nc(C(F)(F)F)nn32)c(C)o1 (centres undefined),6.98%
4,CCC1=NN2C(=N)/C(=C\c3cccn3-c3ccc(Cl)cc3)C(=O)N=C2S1,8.09%
5,Cc1ccc(Cn2c(O)c(N=O)c3ccccc32)cc1,4.37%
6,Cc1cnc(NC(=O)CSc2nnc(C)n2N)s1,2.39%
7,O=C(N/N=C/c1ccc(Sc2ccccn2)o1)c1cc2ccccc2cc1O,33%
8,CC1=NN(C(=O)Cc2ccc([N+](=O)[O-])cc2)C(O)(c2cccnc2)C1 (centres undefined),7.72%
9,Cn1cccc1/C=C1\SC(=S)N(NC(=O)c2ccccc2Cl)C1=O,17.9%
10,CCOc1ccc(N(CC(=O)Nc2ccccc2C(=O)NCc2ccco2)S(C)(=O)=O)cc1,23.4% (active)
11,COCCn1c(SCC(=O)NC(=O)NCc2ccccc2)nc2ccccc21,-0.93%
12,Cc1ccc(C)c2[nH]c(=O)c(C(c3nnnn3Cc3ccccc3)N3CCc4ccccc4C3)cc12 (centres undefined),7.95%
13,O=C(CCCn1ncn2c(cc3occc32)c1=O)N1CCc2ccccc2C1,2.44%
14,Cc1cc[n+](-c2nc3ccccc3nc2C(=C=[N-])C#N)cc1,4.51%
15,CCOc1c(OC(C)=O)ccc(/C=C2\N=C(SCC)SC2=O)c1[N+](=O)[O-],9.88%
16,O=C(CSc1nnc(SCc2ccccc2)s1)N/N=C/c1ccc(Cl)cc1Cl,5.23%
17,CCC1CCCCN1CCCNC(=O)CC1Oc2ccccc2NC1=O (centres undefined),7.18%
18,O=C1c2ccccc2C(=O)N1n1c(=O)[nH]c2ccccc2c1=O,2.13%
19,Nc1nonc1C(=O)N/N=C/c1ccc(Br)o1,15.9%
20,O=C(O)CC/C(=C\c1ccc(Cl)c([N+](=O)[O-])c1)c1nc2ccccc2s1,15.7%
21,COc1cc(NC(=S)NC(=O)C(C)C)ccc1NC(=O)c1cc2ccccc2o1,10.7%
22,CCCCCOC(=O)C1C2C=CC3(CN(c4ccccc4C)C(=O)C13)O2 (centres undefined),5.27%
23,Cc1cccc(CSc2ncccc2C(=O)O)c1,2.89%
24,CSc1ncc(Cl)c(C(=O)Nc2cccc(C)c2)n1,6.29%
